The values that follow come from PubChem BioAssay (NCATS).

Inconclusive results are not listed. A call without a number means that no potency is given here. Activity calls are given as the source filed them. Calls come from the whole dose curve; as a rule, active = well fitted inhibition curve with a large enough effect; inconclusive = small, poorly fitted or top-dose-only effect; inactive = flat fitted curve, though single readings scatter.
Potency is the fitted concentration of half-maximal effect.

The test system of the first assay is AS120. Kind of assay: qHTS profiling for inhibitors of Plasmodium falciparum proliferation (AID 504749). Note: nearly all actives have a fitted effect of over 60% in size. The following applies: P. falciparum in erythrocytes, SYBR Green DNA, 72 h; series mostly up to 28.7 µM. Put shortly: (§1)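 Readout was DNA-dye fluorescence from lysed cultures, ex 485/em 535 nm. Parasitized red cells had grown 72 h with compound; data scaled between 0.29 uM artemisinin and DMSO wells and corrected using vehicle-only plates.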
On the technique in general: Quantitative high-throughput screening tests each substance at several concentrations.
On to `CCCSc1ccc2nc(NC(=O)OC)[nH]c2c1`, for which the Potency result is “inactive”. On the same count and under the same terms, next, `O=C(O)[C@H](CC(=O)N1C[C@H]2CCCC[C@H]2C1)Cc1ccccc1`: “inactive”. Turning to `C=C(Nc1ccc(OCC)cc1)Nc1ccc(OCC)cc1`, the Potency entry was “inactive”.

`CC(=O)[C@]1(O)Cc2c(O)c3c(c(O)c2[C@@H](O[C@H]2C[C@H](N)[C@H](O)[C@H](C)O2)C1)C(=O)c1c(O)cccc1C3=O`: the Potency was 7.94 µM (active).

In a further assay the test system is ATS189. Described as above. The settings on record: P. falciparum in erythrocytes, SYBR Green DNA, 72 h; series mostly up to 28.7 µM. A digest of the protocol:
as §1
Consider `CN(C)c1ccc(C(=C2C=CC(=[N+](C)C)C=C2)c2ccccc2)cc1`, for which the Potency was 7.94 µM (active).

As for `O=C(OCc1ccccc1)c1ccccc1`, the Potency result is “inactive”. Regarding `Nc1ccc(C(=O)O)c(O)c1`, the Potency result is “inactive”. The same measure, in the same setting: next, `O=C(/C=C/c1ccccc1)NCCO`: “inactive”; `O=C1CN(/N=C/c2ccc(-c3ccc([N+](=O)[O-])cc3)o2)C(=O)N1`: “inactive”. The same measure, in the same setting: next, `CCCCCCCCCCCCCCCCCC(=O)O`: “inactive”; `O=C(O)c1cc(O)c(O)c(O)c1`: “inactive”. On to `CCOC(=O)c1ccccc1O`, for which the Potency result is “inactive”. With `COc1cc(/C=C/C(=O)N2CCN(CC(=O)N3CCCC3)CC2)cc(OC)c1OC`, the Potency result is “inactive”. For `Nc1cc(-c2ccncc2)c[nH]c1=O`, the Potency entry is “inactive”. Regarding `O=C(O)c1ccccc1Nc1cccc(C(F)(F)F)c1`, the Potency result was “inactive”. In the case of `NC(=O)C(c1ccccc1)(c1ccccc1)[C@@H]1CCN(CCc2ccc3c(c2)CCO3)C1`, the Potency entry was “inactive”. On the same count and under the same terms, with `CCCC(=O)OC[C@@H](OC(=O)CCC)[C@@H](OC(=O)CCC)[C@H](Cn1c2nc(=O)[nH]c(=O)c-2nc2cc(C)c(C)cc21)OC(=O)CCC` the entry was “inactive”; with `c1ccc2sc(SN3CCOCC3)nc2c1`, “inactive”. `Clc1ccccc1-c1nc(-c2ccncc2)no1`: the Potency entry was “inactive”.
